Rows were chosen to be rich in hits. Some 19% of all compounds tested hit in one or more screens of this group.
HT1080NT lethal – qHTS for induction of synthetic lethality in tumor cells producing 2HG: qHTS for the HT-1080-NT fibrosarcoma cell line; HT-1080-NT fibrosarcoma viability, CellTiter-Glo ATP luminescence, 48 h; Potency, µM (titrated, usually from 46.1 µM), for the others: top-dose activity, negative = less viability, usual class: cytotoxic; hit rate 1.6% among 360,000; AID 686970, 2013;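 further: NT is the 2HG producing partner of a matched IDH1 knockdown line; potency means the concentration at half of the fitted maximal effect; 0% = DMSO-treated cells and -100% = media-only wells without cells; nearly all actives have a fitted effect of over 55% in size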
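HT-1080-NT; 750 cells/well; 5% FBS RPMI; 48 h compound, 37 degrees C; CellTiter-Glo luminescence; curve fitting and curve-class assignment.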
HT1080 IDH1KD tx – qHTS for induction of synthetic lethality in tumor cells producing 2HG: qHTS for the HT-1080-IDH1KD cell line. AID 686971, 2013. Potency, µM (highest dose often 46.1 µM), without a hit: at the top dose activity, negative = toxicity, usual class: cytotoxic. hit rate 2% among 360,000. HT-1080 IDH1 knockdown viability, ATP luminescence, 48 h;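 further: potency means the concentration at half of the fitted maximal effect; 0% = DMSO wells and -100% = cell-free medium wells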
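Luminescent ATP read-out (CellTiter-Glo, 10 min at room temperature) after 48 h compound exposure at 37 °C gave viability of IDH1-knockdown HT-1080 cells. Activity was normalised to DMSO and cell-free wells, then fitted as concentration-response curves.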
DT40 TDP1 no CPT – qHTS for Inhibitors of human tyrosyl-DNA phosphodiesterase 1 (TDP1): qHTS in cells in absence of CPT; DT40 Tdp1-/- hTDP1 cells, no CPT, ATP luminescence, 48 h; Potency, µM (doses to about 46.2 µM), without a hit: at the top dose activity change, negative = growth inhibition, usual class: inhibitors; hit rate 15% among 420,000; AID 686978, 2013; further: potency means the concentration at half of the fitted maximal effect; nearly all actives have a fitted effect of over 55% in size
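Readout: luminescence from CellTiter-Glo after 30 min in the dark at RT. Cells: DT40 Tdp1-/- with stable hTDP1, 400/well. Exposure: compounds alone, ≥48 hr, 37 °C.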
IL1B secr inh – qHTS for Inhibitors of Inflammasome Signaling: IL-1-beta AlphaLISA Primary Screen; hit rate 4.7% among 360,000; AID 743279, 2014; activity change, % at 57.5 µM; THP-1 LPS/ATP IL-1B secretion, AlphaLISA, 16 h; hits give low values; in the data active means activity change below about -50%; inconclusive means mostly about -30% to -49%
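Secreted IL-1B measured by AlphaLISA bead assay after 16 h compound exposure of THP-1 cells; compounds (final up to 57.5 uM) added 1 h before LPS (250 ng/mL) and ATP (1.25 mM) stimulation; lower signal means less secretion.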
TDP1 cell CPT – qHTS for Inhibitors of human tyrosyl-DNA phosphodiesterase 1 (TDP1): qHTS in cells in presence of CPT. chicken DT40 Tdp1-/-;hTDP1 cells + 20 nM CPT, ATP luminescence, 48 h. Potency, µM (highest dose often 46.2 µM), for the others: at the highest dose activity change, negative = growth inhibition, actives largely listed as inhibitors. hit rate 12% among 420,000. AID 686979, 2013; further: potency means the concentration at half of the fitted maximal effect; nearly all actives have a fitted effect of over 55% in size
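Chicken DT40 Tdp1-/- cells complemented with human TDP1, 400 cells/well, exposed to compounds plus 20 nM camptothecin for at least 48 h at 37 C; viability read as ATP content by CellTiter-Glo luminescence.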
* hit, by the source's call; ! = not confirmed by another sample. Unless noted, the call rests on the fitted dose curve; in most records, active means well fitted curve in the direction sought with a large enough effect; inconclusive means small, poorly fitted or top-dose-only effect, or another doubt; inactive means no such curve, though single readings can be large; an effect the other way counts as inactive or inconclusive. Unless noted, on the % scale 0 is the no-effect control and ±100 the full control effect.

How did O=C(Nc1ccc(Cl)cc1)N1CCN(c2ccc3nnc(-c4ccc(F)cc4)n3n2)CC1 do in these assays?
HT1080NT lethal: -23%; HT1080 IDH1KD tx: inconclusive; DT40 TDP1 no CPT: 21µM*; IL1B secr inh: 0; TDP1 cell CPT: inconclusive

What do the screens show for `COc1ccc(CCn2c3c(c(=O)[nH]c2=O)C(NC(=O)c2ccccc2F)(C(F)(F)F)C(=O)N3)cc1OC` (configuration not stated)?
DT40 TDP1 no CPT: 2%; TDP1 cell CPT: 26%

What do the screens show for `Nc1nc2c(ncn2[C@@H]2O[C@H](CNC(=O)[C@H](N)C3CCCCC3)[C@@H](O)[C@H]2O)c(=O)[nH]1`?
HT1080NT lethal: 7%; HT1080 IDH1KD tx: 23%; DT40 TDP1 no CPT: -3%; IL1B secr inh: -1; TDP1 cell CPT: -16%

What do the screens show for `CSC(=S)NCc1cccnc1`?
HT1080NT lethal: inconclusive; HT1080 IDH1KD tx: inconclusive; DT40 TDP1 no CPT: 3.3µM*; IL1B secr inh: -63*; TDP1 cell CPT: 2.9µM*

Results for CCC(C)NCCCOc1c(C)cc(C)cc1Br (configuration not stated) ?
HT1080NT lethal: inconclusive; HT1080 IDH1KD tx: inconclusive; DT40 TDP1 no CPT: 12µM*; IL1B secr inh: -76*; TDP1 cell CPT: inconclusive

What do the screens show for `O=C(c1ccc(=O)oc1)N1CCCc2ccccc21`?
HT1080NT lethal: 5%; HT1080 IDH1KD tx: -4%; DT40 TDP1 no CPT: 16µM*; IL1B secr inh: 27; TDP1 cell CPT: inconclusive

Results for C=CCn1c(SCC(=O)NCC2CCCO2)nc2scc(-c3ccccc3)c2c1=O (configuration not stated) ?
HT1080NT lethal: 8%; HT1080 IDH1KD tx: -4%; DT40 TDP1 no CPT: inconclusive; IL1B secr inh: -6; TDP1 cell CPT: 26µM*

Results for O=C(Cc1ccc(NC(=O)C2CCN(C(=O)C3CCC3)CC2)cc1)Nc1cccc(C(=O)N2CCCC2)c1 ?
HT1080NT lethal: 0%; HT1080 IDH1KD tx: 6%; DT40 TDP1 no CPT: -15%; IL1B secr inh: -3; TDP1 cell CPT: -2%

What do the screens show for `CN1C(=O)NC(NS(=O)(=O)c2ccc(N)cc2)(C(F)(F)F)C1=O` (configuration not stated)?
HT1080NT lethal: 10%; HT1080 IDH1KD tx: -6%; DT40 TDP1 no CPT: 0%; IL1B secr inh: -3; TDP1 cell CPT: 24%

Results for Cc1ccc(NC(=O)CCSc2nnc(C)o2)cc1 ?
HT1080NT lethal: 1%; HT1080 IDH1KD tx: 12%; DT40 TDP1 no CPT: -3%; IL1B secr inh: -4; TDP1 cell CPT: 1%

What do the screens show for `C=CC[C@@H](CC(=O)N[C@@H](CO)Cc1ccccc1)C(=O)N[C@H](COC(=O)[C@@H](CC=C)Cc1ccc(F)cc1)C(C)(C)C`?
HT1080NT lethal: inconclusive; HT1080 IDH1KD tx: -7%; DT40 TDP1 no CPT: -80%; IL1B secr inh: -8; TDP1 cell CPT: 16µM*

Results for CC(c1ccccc1)N1CC(C(=O)N2CCN(Cc3ccc(C#N)cc3)CC2)CC1=O (configuration not stated) ?
HT1080NT lethal: -7%; HT1080 IDH1KD tx: 3%; DT40 TDP1 no CPT: -27%; IL1B secr inh: 19; TDP1 cell CPT: -5%

What do the screens show for `O=C(CN(C(=O)CNC(=O)c1ccco1)c1ccc(F)cc1)NC1CCCC1`?
HT1080NT lethal: 15%; HT1080 IDH1KD tx: 1%; DT40 TDP1 no CPT: -4%; IL1B secr inh: -4; TDP1 cell CPT: 1%

Results for CC(C)C[C@H]1CN([C@@H](CC(C)C)CN2CCCC2CN2C(=S)NC[C@@H]2Cc2ccccc2)C(=S)N1CCc1ccccc1 (some centres not stated) ?
HT1080NT lethal: -3%; HT1080 IDH1KD tx: 3%; DT40 TDP1 no CPT: inconclusive; IL1B secr inh: 12; TDP1 cell CPT: inconclusive

Results for CCCCn1nc(C(=O)N[C@@H](CCSC)c2nc3ccccc3[nH]2)c2ccccc2c1=O ?
HT1080NT lethal: inconclusive; HT1080 IDH1KD tx: inconclusive; DT40 TDP1 no CPT: inconclusive; IL1B secr inh: -21; TDP1 cell CPT: 26µM*

What do the screens show for `Clc1ccc(-c2nnnn2-c2ccc(Cl)cc2)cc1`?
HT1080NT lethal: inconclusive; HT1080 IDH1KD tx: -7%; DT40 TDP1 no CPT: -24%; IL1B secr inh: 9; TDP1 cell CPT: -9%

Results for COC(=O)C(C)NC(=O)CNS(=O)(=O)c1ccc(F)cc1 (configuration not stated) ?
HT1080NT lethal: 0%; HT1080 IDH1KD tx: 2%; DT40 TDP1 no CPT: -30%; IL1B secr inh: 23; TDP1 cell CPT: 3%

How did CC1(C)Cc2ccccc2C(=O)N1 do in these assays?
HT1080NT lethal: 4%; HT1080 IDH1KD tx: 4%; DT40 TDP1 no CPT: -3%; IL1B secr inh: 4; TDP1 cell CPT: -1%

How did COc1cc(CNC(=O)c2cccc(COc3ccc(Cl)cc3)c2)cc(OC)c1 do in these assays?
HT1080NT lethal: -6%; HT1080 IDH1KD tx: -13%; DT40 TDP1 no CPT: 16µM*; IL1B secr inh: -12; TDP1 cell CPT: inconclusive

What do the screens show for `Cc1ccc(N(C)C(=O)N2CCN(c3ccccn3)CC2)cc1`?
HT1080NT lethal: 0%; HT1080 IDH1KD tx: 5%; DT40 TDP1 no CPT: -10%; IL1B secr inh: 2; TDP1 cell CPT: 1%

How did CN(C)S(=O)(=O)c1ccc(Cl)c(NC(=O)CN2CCc3ccccc3C2)c1 do in these assays?
HT1080NT lethal: -15%; HT1080 IDH1KD tx: -6%; DT40 TDP1 no CPT: 21µM*; IL1B secr inh: -16; TDP1 cell CPT: 18µM*

Results for C[C@H](CO)N1C[C@H](C)[C@@H](CN(C)S(=O)(=O)c2ccccc2)Oc2ccc(NC(=O)CCC(F)(F)F)cc2C1=O ?
HT1080NT lethal: 4%; HT1080 IDH1KD tx: 13%; DT40 TDP1 no CPT: -30%; IL1B secr inh: -16; TDP1 cell CPT: 21µM*

What do the screens show for `Cn1nc(C(C)(C)C)cc1C(=O)NCc1cc(F)cc2c1OCOC2`?
HT1080NT lethal: inconclusive; HT1080 IDH1KD tx: 10µM*; DT40 TDP1 no CPT: 3.7µM*; IL1B secr inh: 6; TDP1 cell CPT: 9.2µM*

What do the screens show for `Cc1coc2c(C)c3oc(=O)c(CCC(=O)NCCc4ccccc4)c(C)c3cc12`?
DT40 TDP1 no CPT: 16µM*; TDP1 cell CPT: 13µM*

Results for CN(C)CCN(Cc1ccccc1)C(=O)[C@H](Cc1ccccc1)N1C(=O)c2ccccc2C1=O ?
HT1080NT lethal: 16%; HT1080 IDH1KD tx: 24%; DT40 TDP1 no CPT: -12%; IL1B secr inh: 5; TDP1 cell CPT: -2%

Results for CC(=O)Nc1ccc(S(=O)(=O)N2CCN(c3cc(C(F)(F)F)ccn3)CC2)cc1 ?
HT1080NT lethal: -8%; HT1080 IDH1KD tx: -5%; DT40 TDP1 no CPT: 16µM*; IL1B secr inh: -10; TDP1 cell CPT: 18µM*
